Test [1] is described as follows: qHTS assay for small molecules that induce genotoxicity in human embryonic kidney cells expressing luciferase-tagged ATAD5 (AID 651632). Further: nearly all actives have a fitted effect of over 15% in size. The method, boiled down: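 Reporter cells (HEK293T) express luciferase-tagged ATAD5, a protein that accumulates after DNA damage. Treat 16 hr at 37C/5% CO2, add Amplite, wait 30 min at RT, and read luminescence.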
In general terms: In qHTS, concentration-response curves come from the screen itself.

The nature of test [2]: qHTS assay for small molecule agonists of the p53 signaling pathway - cell viability (AID 651633; calls by dose curve; further: nearly all actives have a fitted effect of over 30% in size; further: potency means the concentration at half of the fitted maximal effect). A digest of the protocol: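 Viability counter-read: CellTiter-Glo luminescence (30 min, room temperature) in the same p53RE-bla plates. These plates had been exposed to compounds for 16 h at 37 C.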
Test [3] in a line: qHTS assay for small molecules that induce genotoxicity in human embryonic kidney cells expressing luciferase-tagged ATAD5 - cell viability (AID 651634; calls by dose curve; further: nearly all actives have a fitted effect of over 25% in size; further: potency means the concentration at half of the fitted maximal effect). A digest of the protocol:
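Seeding of 2,000 HEK293T ATAD5-luciferase cells per well preceded pin-tool compound transfer. Plates sat 15.5 hr at 37C under 5% CO2, then fluorescence was read after 30 min with CellTiter-Fluor.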

Test [4] in a line: qHTS assay for small molecule disruptors of the mitochondrial membrane potential - cell viability (AID 720634; calls by dose curve; further: nearly all actives have a fitted effect of over 20% in size; further: potency means the concentration at half of the fitted maximal effect). A digest of the protocol:
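Measuring cytotoxicity alongside mitochondrial potential, the screen quantified ATP by luminescence in HepG2 cells after 1 hr compound incubation and a 30 min room-temperature CellTiter-Glo step.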

The nature of test [5]: qHTS assay to test for compound auto fluorescence at 590 nm (red) in HepG2 cells (AID 720674). A digest of the protocol:
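1 hr compound incubation on HepG2 cells, 37 C, 5% CO2; plate read ex 540 nm / em 590 nm; intensities reported as Rose Bengal sodium equivalents.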

Test [6] is described as follows: qHTS assay to test for compound auto fluorescence at 535 nm (green) in HepG2 cells (AID 720675).
Test [7] in a line: qHTS assay to test for compound auto fluorescence at 590 nm (red) in HEK293 cells (AID 720679). The method, boiled down:
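Autofluorescence equivalency to Rose Bengal sodium, 540/590nm, in HEK293 cells exposed overnight to 23 nL compound per well.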

A short description of test [8]: qHTS assay to test for compound auto fluorescence at 460 nm (blue) in HEK293 cells (AID 720678). A digest of the protocol: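 Auto fluorescence in the blue band was quantified as triamterene equivalency. HEK293 cells were seeded at 2,000/well, dosed after a 4-5 hr attachment, and kept overnight at 37C before the 405/460 nm reading.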
Test [9] is described as follows: qHTS assay for small molecule disruptors of the mitochondrial membrane potential (AID 720635). Further: potency means the concentration at half of the fitted maximal effect. A digest of the protocol: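 Mitochondrial membrane potential tracked with Mito-MPS dye, red aggregates (ex 540/em 590 nm) against green monomers (ex 490/em 535 nm). Compound treatment 1 hr at 37C, dye 30 min in HepG2.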

“And” between values parts separate entries of the source, which are not always exact repeats. Identical values can stand only once. A number with no mark means an inactive call. Records with an inconclusive call do not appear. The source made the active and inactive calls. Unless noted, the call rests on the fitted dose curve; in most records, active means well fitted curve in the direction sought with a large enough effect in the repeat runs; inconclusive means weak or mixed curves; inactive means no such curve, though single readings can be large; an effect the other way counts as inactive or inconclusive.

This note sets out measurements from PubChem BioAssay (Tox21).
On the % scale 0 is the no-effect control and ±100 the full control effect.

For `C=C(C#N)CCC#N`, the Potency entry in test [1], in test [2], in test [3] and in test [4] was “inactive” each time. Besides, the compound was classed as inactive in [5], in test [6] and in test [7].
Regarding `COc1nn(CSP(=S)(OC)OC)c(=O)s1`, the Potency entry in test [1], in test [2], in test [3] and in test [4] was “inactive” throughout. Also, the result in test [5], in test [6], in [8] and in [7] was inactive.
Take `CC(=O)NC1CCSC1=O` (stereo unspecified): the Potency entry in test [1], in test [2], in test [3], in test [4] and in test [9] was “inactive” throughout. Further, the result in test [5], in [8] and in [7] was inactive.
`NCC(CC(=O)O)c1ccc(Cl)cc1` (stereo unspecified): the Potency result in test [1], in [2], in [3], in test [4] and in test [9] was “inactive” in each case. The outcome in [5], in test [6], in test [8] and in test [7] was inactive.
As to `O=Cc1ccc2c(c1)OCO2`, the Potency entry in test [1], in test [2], in test [3], in test [4] and in [9] was “inactive” each time. Also, the result in test [5], in test [6], in test [8] and in [7] was inactive.
As for `CCOC(=O)[C@]1(c2ccccc2)Oc2ccccc2[C@@H]1N`, the Potency result in [1], in test [2], in [3] and in test [4] was “inactive” each time. Further, the outcome in test [5], in test [6] and in test [7] was inactive.
As for `Clc1ccc(C(OCCN2CCCCC2)c2ccccc2)cc1` (stereo unspecified), the Potency result in [1], in test [2], in test [3] and in test [4] was “inactive” in each case. Moreover, the fluorescence, relative to Rose Bengal in test [5] is -0.716% [at 18.6 µM]. The fluorescence, % of fluorescein control in test [6] was -0.0264% [at 18.6 µM]. In addition, the fluorescence, % of fluorescent control in test [7] is 0.965% [at 18.6 µM].
Consider `C[C@H]1CNCCc2ccc(Cl)cc21`, for which the Potency entry in test [1], in test [2], in test [3], in test [4] and in test [9] was “inactive” in each case. The outcome in [5], in test [6], in [8] and in test [7] was inactive.
For the compound `C(=NC1CCCCC1)=NC1CCCCC1`, the Potency entry in test [1] was “inactive”. Also, the Potency in test [2] is 30.8 µM (active) and 17.2 µM (active); in test [3] it was 30.8 µM (active) and 43.3 µM (active); in test [4] it was 5.48 µM (active); in [9], 138 nM (active) and 217 nM (active). For the same compound, the compound was classed as inactive in test [5], in test [6], in test [8] and in test [7].
As to `CC(=O)[C@H]1CC[C@H]2[C@@H]3CC[C@H]4C[C@](C)(O)CC[C@]4(C)[C@H]3CC[C@]12C`, the Potency entry in [1], in [2], in [3], in [4] and in test [9] was “inactive” throughout. For the same compound, the call in [5], in test [6], in test [8] and in test [7] was inactive.
In the case of `CCOP(=S)(OCC)SCSCC`, the Potency entry in [1], in test [2], in test [3] and in test [4] was “inactive” each time. In addition, the compound was classed as inactive in [5], in test [6], in [8] and in test [7].
Regarding `O=Cc1ccc(Cl)cc1Cl`, the Potency entry in [1], in test [2], in [3] and in test [4] was “inactive” throughout. The outcome in [5] and in test [7] was inactive.
For the compound `O=C(C(Cl)(Cl)Cl)C(Cl)(Cl)Cl`, the Potency entry in test [1], in test [2], in [3], in test [4] and in [9] was “inactive” in each case. Further, the result in test [5], in test [6], in test [8] and in [7] was inactive.
With `CC(C)N(CCC(C(N)=O)(c1ccccc1)c1ccccn1)C(C)C` (stereo unspecified), the Potency result in test [1], in test [2], in test [3], in test [4] and in test [9] was “inactive” each time. Also, the outcome in test [5], in test [6], in test [8] and in test [7] was inactive.
Consider `CCOP(O)OCC`, for which the Potency result in test [1], in [2], in [3] and in [4] was “inactive” throughout. Moreover, the outcome in test [5], in [6], in test [8] and in test [7] was inactive.
For the compound `O=S(=O)(Cl)c1ccccc1`, the Potency entry in test [1], in test [2], in test [3], in [4] and in test [9] was “inactive” each time. Further, the compound was classed as inactive in test [5], in test [8] and in test [7].
Consider `Nc1ccc([N+](=O)[O-])cc1[N+](=O)[O-]`, for which the Potency result in test [1], in test [2] and in test [4] was “inactive” in each case. Also, the results for the Potency in test [3] and in test [9] were 15 µM (active) and 29.9 µM (active), respectively. In addition, the result in test [5], in test [6], in test [8] and in [7] was inactive.
Regarding `Cc1c(F)c(F)c(COC(=O)C2C(/C=C(\Cl)C(F)(F)F)C2(C)C)c(F)c1F` (stereo unspecified), the Potency result in test [1] and in test [4] was “inactive” in each case. Further, the Potency in test [9] is 30.6 µM (active). The compound was called inactive in test [5], in test [6], in test [8] and in test [7].
